This is one part of a sample in which hits are shown more often than they occur.
Rango complex inh: inhibitors of Rango-importin beta complex formation; Q14974; Rango CFP/YFP FRET sensor + importin beta, 45 min; Potency, µM (highest dose often 92.2 µM), for inactives: at the top dose inhibition of complex formation; 0.031% of 340,000 active; calls by dose curve;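 further: potency means the concentration at half of the fitted maximal effect; 0% = DMSO wells and 100% = buffer wells lacking importin beta; nearly all actives have a fitted effect of over 15% in size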
Target sequence (Q14974 whole entry, looked up): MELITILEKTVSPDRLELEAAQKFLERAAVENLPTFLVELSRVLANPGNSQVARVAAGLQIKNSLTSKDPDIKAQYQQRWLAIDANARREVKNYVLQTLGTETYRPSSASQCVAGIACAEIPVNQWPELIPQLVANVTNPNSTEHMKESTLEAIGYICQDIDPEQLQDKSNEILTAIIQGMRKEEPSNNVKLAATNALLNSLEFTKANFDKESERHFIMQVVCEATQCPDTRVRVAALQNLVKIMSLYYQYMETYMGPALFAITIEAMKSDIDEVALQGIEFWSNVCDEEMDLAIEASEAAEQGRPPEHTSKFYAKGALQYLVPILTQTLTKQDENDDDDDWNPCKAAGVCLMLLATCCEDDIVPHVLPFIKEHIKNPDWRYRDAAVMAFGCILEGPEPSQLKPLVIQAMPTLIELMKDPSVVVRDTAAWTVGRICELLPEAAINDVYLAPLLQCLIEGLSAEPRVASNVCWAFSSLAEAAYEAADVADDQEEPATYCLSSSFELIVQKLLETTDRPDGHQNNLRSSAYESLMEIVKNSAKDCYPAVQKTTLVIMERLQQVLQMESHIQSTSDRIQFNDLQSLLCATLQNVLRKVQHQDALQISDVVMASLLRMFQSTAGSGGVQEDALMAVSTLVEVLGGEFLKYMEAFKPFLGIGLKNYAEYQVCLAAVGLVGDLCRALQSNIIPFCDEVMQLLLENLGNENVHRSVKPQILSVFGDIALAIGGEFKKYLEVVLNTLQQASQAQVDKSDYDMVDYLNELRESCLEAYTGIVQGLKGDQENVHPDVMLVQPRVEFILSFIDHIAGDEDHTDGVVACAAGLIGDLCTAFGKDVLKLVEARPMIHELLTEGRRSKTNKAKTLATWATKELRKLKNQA
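FRET biosensor (snurportin 1 IBB flanked by EYFP and cerulean), 50 nM, with compound 5 min, then 0.125 microM importin beta in PBS, 1 mM DTT, 0.02% Tween-20, 0.1% BSA. CFP/YFP ratio read after 45 min at room temperature; pre-read flags interference.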
ClpP mod: qHTS Assay for Activators of ClpP | Potency, µM (series often up to 57.5 µM), inactives show at the top dose activity change, negative = active | 1.9% of 340,000 active | AID 651965, 2013 | ATP-dependent Clp protease proteolytic subunit (Bacillus subtilis (strain 168)), P80244 | purified B. subtilis ClpP, FRET peptide cleavage, 20 min; active means well fitted falling curve with a large enough effect; inconclusive means small, poorly fitted or top-dose-only effect; inactive means no such curve, though single readings can be large or run the other way; further: potency means the concentration at half of the fitted maximal effect; the source files actives as falling curves though it sought activators and does not explain the sign; nearly all actives have a fitted effect of over 65% in size
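ClpP 10 microg/mL final, pH 8 Tris/KCl buffer with BSA, glycerol, Tween-20; compound pinned in; FRET-FV substrate; RT 20 min; Ex320/Em430; ΔFRET vs ADEP 5.8 microM, DMSO, no enzyme.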
MBNL1 CUG block: inhibitors of human MBNL1 binding to CUG repeat RNA | Potency, µM (highest dose often 57.5 µM), without a hit: at the highest dose activity change, negative = inhibition, usual class: inhibitors | Q9NR56 | 0.036% of 280,000 active | TR-FRET MBNL1-His/biotin-(CUG)12 binding, 665/545 ratio; active means well fitted inhibition curve with a large enough effect in the signal ratio, with a control signal flat, not every such curve was filed as active; inconclusive means small, poorly fitted or top-dose-only effect, or effect the other way, or a change in a side signal; inactive means no such curve, though single readings can be large or run the other way; the % refers to the signal ratio; further: potency means the concentration at half of the fitted maximal effect; on the % scale 0 is the no-effect control and ±100 the full control effect
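Compounds (final 92 nM to 58 uM) are added to His-tagged MBNL1 and biotin-(CUG)12, then terbium anti-His antibody and streptavidin-XL665 (5 nM final). After 60 min at room temperature, the 665/545 nm ratio is read.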
Rango dissoc inh: prevents RanGTP from dissociating the Rango-importin beta complex. 0.071% of 340,000 active. Potency, µM (titrated, usually from 46.1 µM), without a hit: top-dose activity change, negative = inhibition. Biochemical FRET Rango-importin beta, RanGTP-induced dissociation. O95149+P62826. AID 540253; calls by dose curve; further: potency means the concentration at half of the fitted maximal effect; % of control where 0% means no effect; nearly all actives have a fitted effect of over 45% in size
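Quantitative HTS using a FRET biosensor: 0.1 uM Rango, 0.25 uM importin beta, 0.6 uM Ran, 2 mM GTP, 0.2 uM RCC1 final, PBS with DTT, Tween-20 and BSA. Post-read taken 45 min after Ran addition.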
CBFb-RUNX1 inh: CBF-beta/RUNX1 interaction disruption. Q01196+Q13951. AlphaScreen CBFb-His/RUNX1-biotin binding, biochemical. Potency, µM (series often up to 59.8 µM), for the others: top-dose activity, negative = inhibition, usual class: inhibitors. 230,000 tested, under 10 active. AID 1477; further: % of control where 0% means no effect
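Proteins preincubated together for 20 min at RT before compound addition; 15 min later, nickel and streptavidin beads were added and left 90 min prior to AlphaScreen measurement.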
ClpP validation: Bacillus subtilis ClpP inhibition, validated hit | shares compounds with ClpP mod | purified B. subtilis ClpP, FRET-FV substrate cleavage, 20 min | Potency, µM (top dose mostly 57.5 µM), without a hit: at the top dose activity change, negative = inhibition, hits mostly inhibitors | 40% of 470 active | AID 743245; further: potency means the concentration at half of the fitted maximal effect; on the % scale 0 is the no-effect control and ±100 the full control effect; nearly all actives have a fitted effect of over 70% in size
Starred values were filed as active, the others as inactive; ? = inconclusive; . = not tested or not shown; [ ] = another dose, or the depositor's remark. Unless noted, the call rests on the fitted dose curve; in most records, active means well fitted curve in the direction sought with a large enough effect; inconclusive means small, poorly fitted or top-dose-only effect, or another doubt; inactive means no such curve, though single readings can be large; an effect the other way counts as inactive or inconclusive.

SMILES	Rango complex inh	ClpP mod	MBNL1 CUG block	Rango dissoc inh	CBFb-RUNX1 inh	ClpP validation
CN(Cc1ccco1)C(=O)c1c[nH]c2ccc(S(=O)(=O)Nc3ccc4c(c3)OCCO4)cc2c1=O	?	3.5µM*	-26%	4%	0%	-3%
CC(Oc1ccc(F)cc1)C(=O)Nc1nc(-c2ccc(F)cc2)ns1 (stereo unspecified)	.	-1%	.	.	.	.
CC(C)Cc1nc(C(N)=O)c2[nH]c(=O)n(-c3ccc(F)cc3)c2n1	-3%	6%	12%	9%	1%	.
COc1ccc(N=Nc2[nH]c3ccc(C)cc3c2O)cc1	-2%	1%	.	10%	-19%	.
COc1cccc2cc(-c3nc(-c4ccccc4)c(C)s3)c(=O)oc12	.	-4%	.	.	.	.
O=c1c(-c2cc3ccccc3[nH]2)nc2ccccc2n1C(CCc1ccccc1)c1nc2ccccc2[nH]1 (stereo unspecified)	.	32%	.	.	.	7%
CCOc1ccccc1-c1nc2c([nH]1)c(=O)n(C)c(=O)n2C	3%	3.5µM*	2%	-7%	4%	22µM*
Cc1ccc(-c2cc(C(=O)NCCc3ccccc3)c3c(-c4ccc(C)cc4)[nH]nc3n2)cc1	.	4%	.	.	.	.
O=C(NCCc1ccccc1)c1ccc(S(=O)(=O)N2CCCCC2)cc1	.	-2%	.	.	.	.
Cn1c(/C=N/O)nc2ccccc21	0%	4%	-4%	0%	4%	.
Cc1ccc(C(=O)Nc2cccc(C(F)(F)F)c2)cc1NC(=O)c1nccnc1N	?	159%	-1%	?	10%	?
CCOc1ccccc1NC(=O)C(=O)Nc1ccc2nc3n(c(=O)c2c1)CCCCC3	.	-3%	.	.	.	.
O=C(NCc1ccccc1Cl)c1ccc2c(c1)NC(=O)C(CS(=O)(=O)Cc1ccc(Cl)cc1)N2 (stereo unspecified)	.	4%	.	.	.	.
O=C(c1nc2nc(-c3cccs3)cc(C(F)(F)F)n2n1)N1CCN(Cc2ccccc2)CC1	?	2.5µM*	?	-17%	-7%	24µM*
CCOc1ccc(-n2nc3ccc(NC(=O)c4ccc5c(c4)OCCO5)cc3n2)cc1	1%	8.9µM*	1%	-10%	11%	?
CN1CCc2c(sc3c2C(=O)NC(c2ccccc2)N3)C1 (stereo unspecified)	?	1%	0%[11.5 µM]	?	-2%	.
CCOC(=O)N1CCN(C(=O)CCS(=O)(=O)c2ccc3c(c2)CCN3C(=O)CC)CC1	-2%	2%	-9%	-9%	.	.
O=C(Nc1cccc(NC(=O)c2ccc(-c3ccc(Br)cc3)o2)c1)c1ccccc1	-1%	521%	8%	-7%	3%	22µM*
O=C1OC(C(=O)Nc2cc(C(F)(F)F)ccc2Cl)Cc2ccccc21 (stereo unspecified)	.	-2%	.	.	.	.
Cc1noc(C)c1S(=O)(=O)Nc1ccc(C(=O)Nc2ccc(Br)cc2)cc1	.	-13%	.	.	.	.
CCc1nc(Nc2ccncc2)c2oc3ccccc3c2n1	3%	8.9µM*	0%	9%	-9%	?
COc1ccc(N2CCN(c3oc(-c4ccccc4OC)nc3C#N)CC2)cc1	2%	?	?	4%	-11%	.
Cc1ccc(NC(=O)c2cc([N+](=O)[O-])ccc2NCc2cccnc2)cc1Cl	-7%	-5%	16%	11%	-22%	.
COc1ccc(CNC(=O)CCCN2C(=O)c3cccnc3Oc3ccc(Cl)cc32)cc1	.	2%	.	.	.	.
O=C(c1cnn(C(=O)c2ccccc2)c1)c1ccccc1O	-2%	42%	-11%	-8%	3%	-18%
SMILES	Rango complex inh	ClpP mod	MBNL1 CUG block	Rango dissoc inh	CBFb-RUNX1 inh	ClpP validation
COc1ccc(-c2nc(NC(=O)c3ccc(OCC(=O)Nc4ccc(F)cc4)c(OC)c3)sc2C)cc1	-2%	144%	.	-7%	12%	19µM*
CCCCNc1nc(Oc2ccc(=O)n(C)n2)nc(N(C)C)n1	.	-1%	.	.	.	.
O=C(CCc1ccc(S(=O)(=O)N2CCOCC2)cc1)N1CCc2ccccc2C1	0%	424%	-2%	0%	14%	0%
CC[C@H](C)[C@H](N)C(=O)N[C@@H](CCCNC(=N)N)C(=O)N[C@@H](CCC(N)=O)C(=O)NCC(=O)N1CCC[C@H]1C(=O)N[C@@H](CCCCN)C(=O)N[C@@H](CCC(=O)O)C(=O)N1CCC[C@H]1C(=O)N[C@@H](Cc1ccccc1)C(=O)N[C@@H](CCCNC(=N)N)C(=O)N[C@@H](CC(=O)O)C(=O)N[C@@H](Cc1ccc(O)cc1)C(=O)N[C@H](C(=O)N[C@@H](CC(=O)O)C(=O)N[C@@H](CCCNC(=N)N)C(=O)N[C@@H](Cc1ccccc1)C(=O)N[C@@H](Cc1ccc(O)cc1)C(=O)N[C@@H](CCCCN)C(=O)N[C@H](C(=O)N[C@@H](CC(C)C)C(=O)O)[C@@H](C)O)C(C)C	.	.	.	.	2%	.
CCc1nn2c(=O)cc(COc3ccc(/C=C(\C#N)C(=O)Nc4ccc(F)cc4)cc3OC)nc2s1	.	-3%	.	.	.	.
Cc1nc(N)c(C#N)c(-c2ccc3c(c2)OCO3)c1C	?	-3%	19%	0%	.	.
CC[C@H]1C2=C3C(CC[C@H]4C(OCc5ccc(F)cc5C(F)(F)F)OC[C@](C)([C@@H]34)N(C(=O)OC(C)(C)C)C2)C2COC(=O)OCC21 (stereo partly specified)	.	.	.	.	-1%	.
Cc1nnc2c(N3CCN(c4ccccc4F)CC3)nc3ccccc3n12	.	-14%	.	.	.	.
O=c1oc2ccc3ccccc3c2cc1-c1nc2ccccc2o1	?	2.5µM*	.	?	.	24%
Cc1ccc2oc(-c3cccc(NC(=O)c4ccc(N5CCC(C)CC5)c([N+](=O)[O-])c4)c3)nc2c1	.	-8%	.	.	.	.
COc1c(C(=O)Nc2ccc(Br)cn2)ccc2ccccc12	1%	-17%	17%	0%	.	.

Screening results as filed in PubChem BioAssay.
